Shown is part of a subset that was picked to be rich in the strongest signals.
Legend:
Assay in all cases: glycan array binding signal (z-score within array); higher = stronger binding
Conditions in all cases: glycan notation: IUPAC condensed, linker removed
[1] = target: Fuc(a1-2)Gal(b1-3)GalNAc(b1-3)Gal
Method in brief: (§1)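 From the Consortium for Functional Glycomics database, 3228 arrays were curated, keeping only those whose protein sequence was available. Binding is given as a within-array Z-score averaged across arrays sharing a protein sequence and across linkers. Negative Z-scores can be read as non-binding.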

[2] = target: Fuc(a1-2)Gal(b1-3)GlcNAc(b1-3)[Gal(b1-4)GlcNAc(b1-6)]Gal(b1-4)Glc
Method in brief: as §1

[3] = target: Fuc(a1-2)Gal(b1-3)GlcNAc6S
Method in brief: as §1

[4] = target: Fuc(a1-2)Gal(b1-4)GlcNAc(b1-2)[Fuc(a1-2)Gal(b1-4)GlcNAc(b1-4)]Man(a1-3)[Fuc(a1-2)Gal(b1-4)GlcNAc(b1-2)Man(a1-6)]Man(b1-4)GlcNAc(b1-4)GlcNAc
Method in brief: as §1

[5] = target: Fuc(a1-2)Gal6S(b1-3)GlcNAc
Method in brief: as §1

[6] = target: Fuc(a1-2)[Gal(a1-3)]Gal(b1-3)GlcNAc
Method in brief: as §1

[7] = target: Fuc(a1-2)[GalNAc(a1-3)]Gal(b1-4)GlcNAc(b1-3)Gal(b1-4)GlcNAc
Method in brief: as §1

[8] = target: Fuc(a1-3)[Gal(b1-4)]GlcNAc(b1-2)Man(a1-3)[Fuc(a1-3)[Gal(b1-4)]GlcNAc(b1-2)Man(a1-6)]Man(b1-4)GlcNAc(b1-4)GlcNAc
Method in brief: as §1

[9] = target: Fuc(a1-3)[GalNAc(b1-4)]GlcNAc
Method in brief: as §1

[10] = target: Fuc(a1-4)GlcNAc
Method in brief: as §1

[11] = target: Gal(a1-3)Gal
Method in brief: as §1

[12] = target: Gal(a1-3)Gal(b1-3)GlcNAc(b1-3)GalNAc
Method in brief: as §1

[13] = target: Gal(a1-3)Gal(b1-4)[Fuc(a1-3)]GlcNAc
Method in brief: as §1

[14] = target: Gal(a1-4)Gal(b1-4)GlcNAc
Method in brief: as §1

[15] = target: Gal(b1-3)GalNAc(b1-3)Gal
Method in brief: as §1

[16] = target: Gal(b1-3)GalNAc(b1-4)Gal(b1-4)Glc
Method in brief: as §1

[17] = target: Gal(b1-3)GalNAc(b1-4)[Neu5Ac(a2-3)]Gal(b1-4)Glc
Method in brief: as §1

[18] = target: Gal(b1-3)GlcNAc(a1-6)Gal(b1-4)GlcNAc
Method in brief: as §1

[19] = target: Gal(b1-3)GlcNAc(b1-2)Man(a1-3)[Gal(b1-3)GlcNAc(b1-2)Man(a1-6)]Man(b1-4)GlcNAc(b1-4)GlcNAc
Method in brief: as §1

[20] = target: Gal(b1-3)GlcNAc(b1-2)Man(a1-3)[Gal(b1-3)GlcNAc(b1-2)Man(a1-6)]Man(b1-4)GlcNAc(b1-4)[Fuc(a1-6)]GlcNAc
Method in brief: as §1

[21] = target: Gal(b1-3)GlcNAc(b1-6)[Gal(b1-3)]GalNAc
Method in brief: as §1

[22] = target: Gal(b1-3)[Neu5Ac(b2-6)]GalNAc
Method in brief: as §1

[23] = target: Gal(b1-4)GlcNAc
Method in brief: as §1

[24] = target: Gal(b1-4)GlcNAc(b1-2)Man(a1-3)[Man(a1-6)]Man(b1-4)GlcNAc(b1-4)GlcNAc
Method in brief: as §1

[25] = target: Gal(b1-4)GlcNAc(b1-2)[Gal(b1-4)GlcNAc(b1-4)]Man(a1-3)[GlcNAc(b1-4)][Gal(b1-4)GlcNAc(b1-2)[Gal(b1-4)GlcNAc(b1-6)]Man(a1-6)]Man(b1-4)GlcNAc(b1-4)GlcNAc
Method in brief: as §1

[26] = target: Gal(b1-4)GlcNAc(b1-3)Gal(b1-4)GlcNAc(b1-3)Gal(b1-4)GlcNAc(b1-3)Gal(b1-4)GlcNAc(b1-3)Gal(b1-4)GlcNAc(b1-2)Man(a1-3)[Gal(b1-4)GlcNAc(b1-3)Gal(b1-4)GlcNAc(b1-3)Gal(b1-4)GlcNAc(b1-3)Gal(b1-4)GlcNAc(b1-3)Gal(b1-4)GlcNAc(b1-2)Man(a1-6)]Man(b1-4)GlcNAc(b1-4)[Fuc(a1-6)]GlcNAc
Method in brief: as §1

[27] = target: Gal3S(b1-4)[Fuc(a1-3)]GlcNAc
Method in brief: as §1

[28] = target: GalNAc(a1-3)GalNAc
Method in brief: as §1

[29] = target: GalNAc(a1-3)GalNAc(b1-3)Gal(a1-4)Gal(b1-4)GlcNAc
Method in brief: as §1

[30] = target: GlcA(b1-3)Gal
Method in brief: as §1

[31] = target: GlcNAc(a1-4)Gal(b1-4)GlcNAc
Method in brief: as §1

[32] = target: GlcNAc(b1-2)[GlcNAc(b1-4)]Man(a1-3)[GlcNAc(b1-2)Man(a1-6)]Man(b1-4)GlcNAc(b1-4)GlcNAc
Method in brief: as §1

B1: UDA (Urtica dioica), P11218 (protein)
chain: MMMRFLSAVVIMSSAMAVGLVSAQRCGSQGGGGTCPALWCCSIWGWCGDSEPYCGRTCENKCWSGERSDHRCGAAVGNPPCGQDRCCSVHGWCGGGNDYCSGSKCQYRCSSSVRGPRVALSGNSTANSIGNVVVTEPLFDQMFSHRKDCPSQGFYSYHSFLVAAESFPAFGTIGDVATRKREVAAFLAHISQATSGERSDVENPHAWGLCHINTTTVTENDFCTSSDWPCAAGKKYSPRGPIQLTHNFNYGLAGQAIGEDLIQNPDLVEKDPIISFKTALWFWMSQHDNKPSCHDIVLNANSAANRIPNKGVIGNIISRAFGHDDFAVRSSSIGFYKRYCDMLGVSYGHDLKYWFDNTPSSEFQRIQMRVAA
glycan array binding signal (z-score) [1]: -0.215
glycan array binding signal (z-score) [2]: -0.109
glycan array binding signal (z-score) [3]: -0.182
glycan array binding signal (z-score) [4]: -0.161
glycan array binding signal (z-score) [5]: -0.184
glycan array binding signal (z-score) [6]: -0.167
glycan array binding signal (z-score) [7]: -0.054
glycan array binding signal (z-score) [8]: -0.165
glycan array binding signal (z-score) [9]: -0.172
glycan array binding signal (z-score) [10]: -0.178
glycan array binding signal (z-score) [11]: -0.189
glycan array binding signal (z-score) [12]: -0.177
glycan array binding signal (z-score) [13]: -0.183
glycan array binding signal (z-score) [14]: -0.101
glycan array binding signal (z-score) [15]: -0.178
glycan array binding signal (z-score) [16]: -0.186
glycan array binding signal (z-score) [17]: -0.189
glycan array binding signal (z-score) [18]: -0.166
glycan array binding signal (z-score) [19]: 0.04
glycan array binding signal (z-score) [20]: -0.156
glycan array binding signal (z-score) [21]: -0.177
glycan array binding signal (z-score) [22]: -0.187
glycan array binding signal (z-score) [23]: 0.006
glycan array binding signal (z-score) [24]: 4.63
glycan array binding signal (z-score) [25]: -0.17
glycan array binding signal (z-score) [26]: 1.52
glycan array binding signal (z-score) [27]: -0.184
glycan array binding signal (z-score) [28]: -0.191
glycan array binding signal (z-score) [29]: -0.177
glycan array binding signal (z-score) [30]: -0.173
glycan array binding signal (z-score) [31]: 0.188
glycan array binding signal (z-score) [32]: 0.083

— the supplement of paper PMC8728848
